Source: PubChem
CCT modulator: cytosolic chaperonin activity modulation; purified chaperonin ATPase assay, HTRF ADP detection, 30 min; activity change, % (test concentration not listed), hits read low; 0.3% of 360,000 active; AID 651819; in the data active means activity change below about -30%
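Nucleotide hydrolysis assay: TRiC at 20–40 nM final (set by batch activity) with 10 uM ATP, 30 min at 37 °C, in presence of 76 uM compound. Detection by competitive ADP HTRF, 30 min ambient.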
PI4K2A inh: blocks human PI4K2A kinase activity. Q9BTU6. purified PI4K2A, ADP-Glo luminescence, 1 h; stronger effect = lower value. activity change, negative = inhibition, % at 76.9 µM. 0.13% of 420,000 active; in the data active means activity change below about -50%; inconclusive means mostly about -30% to -49%;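 further: -100% = wells without enzyme as full effect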
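In this quantitative HTS, ADP production by PI4K2A was quantified luminescently after 1 h at ambient temperature; 100 microM adenosine served as plate-quality control.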
Six1-Eya2 blk: blocks human Six1 binding to Eya2 | AID 651725 | activity change, % (no concentration beside the values) | AlphaScreen GST-Six1/His-Eya2 binding, biochemical; stronger effect = lower value | 0.56% of 360,000 active
Target sequence (O00167 whole entry, looked up): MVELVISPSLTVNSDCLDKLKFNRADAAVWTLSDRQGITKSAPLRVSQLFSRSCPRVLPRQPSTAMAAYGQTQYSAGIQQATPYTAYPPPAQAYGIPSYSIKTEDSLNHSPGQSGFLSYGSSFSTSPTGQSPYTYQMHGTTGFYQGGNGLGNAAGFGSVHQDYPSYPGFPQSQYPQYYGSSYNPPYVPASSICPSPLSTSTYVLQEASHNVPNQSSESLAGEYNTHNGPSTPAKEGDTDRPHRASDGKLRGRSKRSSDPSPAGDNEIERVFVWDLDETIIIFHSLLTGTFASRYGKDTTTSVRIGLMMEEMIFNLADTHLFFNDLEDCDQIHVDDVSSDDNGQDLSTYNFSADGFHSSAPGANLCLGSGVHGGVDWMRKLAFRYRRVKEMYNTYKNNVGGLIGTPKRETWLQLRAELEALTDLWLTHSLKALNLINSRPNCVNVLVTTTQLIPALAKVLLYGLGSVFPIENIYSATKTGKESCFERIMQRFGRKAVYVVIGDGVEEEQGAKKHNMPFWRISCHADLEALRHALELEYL
Target sequence (Q15475 whole entry, looked up): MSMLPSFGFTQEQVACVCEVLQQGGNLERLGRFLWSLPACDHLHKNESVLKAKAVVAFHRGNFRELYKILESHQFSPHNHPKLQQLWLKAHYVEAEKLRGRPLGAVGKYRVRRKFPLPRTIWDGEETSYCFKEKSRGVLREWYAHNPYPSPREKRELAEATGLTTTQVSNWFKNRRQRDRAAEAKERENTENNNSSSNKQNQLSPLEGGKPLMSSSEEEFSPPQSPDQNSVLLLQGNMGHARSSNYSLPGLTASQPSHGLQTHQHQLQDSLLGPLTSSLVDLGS
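GST-Six1 + His-Eya2 (5X stock: 250/500 nM); Tris pH 8.0, 300 mM NaCl, 0.05% BSA, 0.02% Tween 20; GSH donor/Ni acceptor beads; 1 h 37 °C dark; AlphaScreen readout.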
Eya2 phos inh: Eya2 (human) phosphatase inhibition. recombinant Eya2, OMFP fluorescence dephosphorylation (OMFP is methylfluorescein phosphate). 0.006% of 330,000 active. Potency, µM (doses to about 76.9 µM), for the others: at the top dose activity, negative = inhibition, most hits filed as inhibitors. AID 488837. O00167; active means well fitted inhibition curve with a large enough effect; inconclusive means small, poorly fitted or top-dose-only effect, or effect the other way; further: potency means the concentration at half of the fitted maximal effect
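Eya2 (0.2 uM) preincubated 10 min at ambient with compound, then OMFP substrate added at 50 uM; 10 min reaction in 50 mM HEPES pH 7.5, 50 mM NaCl, 5 uM MgCl2, 0.05% BSA, 1 mM DTT. Fluorescence read at Ex 485/Em 525 nm.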
CtBP-E1A inh: inhibitors of CtBP/E1A interaction; 0.49% of 340,000 active; AlphaScreen GST-E1A/His-CtBP binding, 1536-well; stronger effect = lower value; AID 651724; activity change, % (concentration not given with the values)
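In 5 uL wells, 23 nL compound meets equimolar GST-E1A and His-CtBP (5X stock 125 nM each) for 2 h, 37 °C. Beads (5X, 50 ug/mL) then 1 h, 37 °C, dark.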
An asterisk follows results filed as active; ? = inconclusive; · = not tested or not shown; ! = not active in a repeat; [ ] = another dose, or the depositor's remark. Compounds with a hit are over-represented: about 0.97% of the library has one in this group of screens. Unless noted, no stated cut-off is given here; in the data, active means activity change below about -65%; inconclusive means mostly about -30% to -63%; inactive means weaker than that. Unless noted, on the % scale 0 is the no-effect control and ±100 the full control effect.

SMILES	CCT modulator	PI4K2A inh	Six1-Eya2 blk	Eya2 phos inh	CtBP-E1A inh
CCC(=O)Nc1ccc(Cl)c(-c2nc3ncccc3o2)c1	-2	1	-68*	6%	?
CCOCCCNC(=O)c1cn(CC)c2ccc(S(=O)(=O)N3CCCC3)cc2c1=O	-52*	-2	0	2%	·
COc1cc(NC(=O)c2cc([N+](=O)[O-])ccc2NC(=O)CNCc2ccccn2)cc(OC)c1	0	0	-91*	4%	-84*
COc1ccccc1-n1c(SCC(=O)Nc2cccc(S(N)(=O)=O)c2)nc2ccccc2c1=O	0	3	4	-13%	0
CC(C)(C)c1nnc(N/N=C/c2cc(Br)ccc2O)n(N)c1=O	2	5	-90*	-5%	-94*
O=C(Nc1ccc2nc(-c3ccco3)c(-c3ccco3)nc2c1)NC1CC1	-2	?	-68*	3%	?
Cc1ccc(NC(=O)/C(=C\c2ccc([N+](=O)[O-])cc2)NC(=O)c2ccccc2)cc1	3	6	-3	2%	2
CNS(=O)(=O)c1ccc(N=Cc2c(C)[nH]n(-c3ccc(C)cc3C)c2=O)cc1	1	-24	-2	1%	-2
Cc1ccc(-c2nn(CCC(=O)Nc3cccnc3)c(=O)c3ccccc23)cc1	-65*	2	-2	-15%	3
Cc1ccc(NC(=O)CCN2C(=O)C3CCCCC3C2=O)cc1[N+](=O)[O-] (configuration not stated)	-53*	3	-4	-21%	7
O=C(N/N=C\c1c(O)ccc2ccccc12)c1ccc(O)cc1	1	3	-65*	4%	?
C[C@H](CO)N1C[C@H](C)[C@@H](CN(C)C(=O)Nc2ccc3c(c2)OCO3)Oc2ccc(NC(=O)Nc3ccc(C(F)(F)F)cc3)cc2C1=O	-1	-4	-15	-9%	-10
CC1CCC(NC(=O)CCc2cn(Cc3ccc(F)cc3)c3ccccc23)CC1 (configuration not stated)	·	-1	·	·	·
O=C(NCCO)c1cccc2c1C(=O)c1ccccc1-2	-2	3	-4	7%	-3
O=c1oc2ccccc2c(O)c1Cc1cc(Cl)c2cccnc2c1O	0	-6	-9	2%	?
O=[N+]([O-])c1ccc(NN=Cc2cccc3ccccc23)cc1	0	2	1	·	4
O=C(O)[C@H](O)c1ccccc1	·	1	·	·	·
COc1cccc(NC(=O)CSc2ccc3nnc(-c4cccnc4)n3n2)c1	-2	0	-23	1%	?
O=C(Cc1ccccc1)N/N=C/c1ccc(OC(=O)/C=C\c2ccco2)cc1	0	5	?	-7%	-65*
CCc1ccc(-c2cc(C)no2)cc1S(=O)(=O)N1CCN(c2ccccc2OC)CC1	0	1	?	-3%	-79*
O=C(CSc1nnc(-c2ccncc2)o1)Nc1cc(F)ccc1F	-119*	0	10	-1%	-4
CCc1ccc(/C=C2\SC(=S)N(CCCC(=O)NCCCN3CCOCC3)C2=O)cc1	2	8	-14	·	-8
CCOc1cc(C=NNC(=O)c2cccc(S(=O)(=O)N3CCCC3)c2)ccc1O	1	0	-66*	7%	·
O=c1cnnc(N/N=C/c2ccccn2)[nH]1	1	-2	-92*	4%	-97*
Cc1ccc(Nc2nnc(SCc3cc(=O)n4cc(C)ccc4n3)s2)cc1	0	3	-23	3%	-67*
SMILES	CCT modulator	PI4K2A inh	Six1-Eya2 blk	Eya2 phos inh	CtBP-E1A inh
Cn1c(-c2ccc(S(=O)(=O)N3CCCC3)cc2)csc1=Nc1ccc(Cl)c(Cl)c1	·	-1	·	·	·
COc1ccc(C)cc1NC(=O)c1sc2ncnc(N3CCN(c4ccccn4)CC3)c2c1C	-139*	5	0	3%	-7
CCN1CCN(c2cc(C)c3cc(NC(=O)/C=C/c4ccc(OCCC(C)C)cc4)ccc3n2)CC1	·	3	·	·	·
COc1ccc(/C=C/C(=O)OCC(=O)N2CCCCCC2)cc1OC	2	-1	-6	6%	3
Cc1nnc(NC(=O)C2CC(=O)N(c3ccc4c(c3)OCCO4)C2)s1 (configuration not stated)	-2	-4	1	-7%	-6
CSc1ccccc1NC(=O)CN(C)C(=O)COc1cccc2cccnc12	-2	-10	-85*	0%	-85*
COCCNC(=O)CCC(=O)NNc1nc2ccccc2c2nc(-c3ccccc3)nn12	1	-8	-67*	3%	-17
Cc1ccc(C(=O)Nc2onc3c2CCCC3)cc1	·	-9	·	·	·
Cc1ccc(CNC(=O)c2ccc(Cn3nc(C)cc3C)o2)cc1	-73*	-2	3	-1%	·
Brc1ccc(OCc2nc(-c3ccccn3)n[nH]2)cc1	-4	23	-91*	13%	-93*
CCc1ccc(NC(=O)CN2CCN(Cc3ccccc3)S2(=O)=O)cc1	·	3	·	·	·
Cc1sc2ncn(CC(=O)N3CCN(c4cccc(Cl)c4)CC3)c(=O)c2c1S(=O)(=O)N1CCN(c2ncccn2)CC1	·	5	·	·	·
CCCCNC(=O)c1cn(CC(C)C)c(=O)c2c1c1ccccc1n2C	-1	2	-2	-20%	3
O=c1oc2ccccc2c2c1C1O[C@](c3ccsc3)(Cc3c1ccc1ccccc31)O2	·	·	·	-3%[15.4 µM]	·
Cc1cc(C(F)(F)F)nn1CC(=O)Nc1cccnc1	-41*	-16	0	-3%	10
O=C(NC(c1ccc(Cl)cc1)c1cc(Cl)c2cccnc2c1O)c1cccnc1 (configuration not stated)	1	2	-17	0%	-4
CCOC(=O)c1ccc(NC(=O)C23CCC(C)(C(=O)O2)C3(C)C)cc1 (configuration not stated)	-38*	2	-1	-20%	-2
Cc1cc(C)cc(-n2c(SCC(=O)Nc3ccccc3)nc3c(oc4ccccc43)c2=O)c1	·	2	·	·	·
COc1ccc(NC(=O)c2cccc(N3C(=O)c4ccc(C(=O)Nc5ccc(OC)c(O)c5)cc4C3=O)c2)cc1O	0	-3	?	5%	-66*
CCCC(=O)N(c1ccc2oc(=O)sc2c1)S(=O)(=O)c1ccccc1	-1	-50*	-13	-1%	?
Cc1nc2c(C(=O)NCc3ccc4c(c3)OCO4)c[nH]n2c(=O)c1Cl	-2	8	-26	-8%	?
COc1ccc(-c2csc(N(CCCN(C)C)C(=O)c3ccccc3C)n2)cc1	1	0	-29	50µM*	?
COc1nccnc1NS(=O)(=O)c1ccc(NC(=S)NC(=O)c2cccc(F)c2)cc1	-63*	-6	-7	-3%	-6
COC(=O)/C=C/c1ccccc1CN1[C@@H](CC(=O)OC)c2ccccc2S1(=O)=O	1	4	-24	6%	-83*
O=S(=O)(Nc1ccc(Cc2ccncc2)cc1)c1ccc(Cl)cc1	2	-1	6	-1%	19
Cc1ccc(OCC(=O)N/N=C/c2cn(C)c3ccccc23)cc1	-26	9	0	-2%	6
NC(=O)CSc1nnc(-c2cccc(S(=O)(=O)N3CCCCC3)c2)o1	-57*	4	-1	7%	·
O=C(/C=C/c1cc(Br)ccc1F)OCC(=O)N1CCOCC1	0	-2	-24	0%	-81*
